This passage reports growth results from PubChem BioAssay (NCI).

Molecules are shown by their SMILES. “And” between values parts separate entries of the source, which are not always exact repeats. Equal values may be shown once. This is part of a sample that, as a whole, favours compounds with a hit. Of some 83,000 tested, about 20% had one in any assay.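 Step 1: grow cells in 96-well plates. Step 2: add test compound at a single concentration. Step 3: incubate 48 h. Step 4: record percent growth.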 Unmarked numbers belong to inactive results. The source made the active and inactive calls. Where a SMILES comes first, the peptide text is derived from it.

In the experiment the test system is ACHN renal. Nature of the experiment: NCI-60 one-dose screen, 48 h (100 = growth as untreated, 0 = no growth, -100 = all killed). Particulars: 10 µM unless noted. The method, then: Growth inhibition of the ACHN human tumor cell line is measured as a screen for anti-cancer activity. Cells are grown in 96 well plates and exposed to the test compound for 48 hours. Compounds are tested at a single concentration, which is 10^-5 M for most compounds. The reported endpoint is percent growth (GI% or GIPRCNT), where numbers from 0 - 100% represent growth inhibition, and numbers from -100% - 0 represent cell death. For example, a value of 40 represents 60% growth inhibition. A value of 0 means no net growth occurred over the course of the experiment. A value of -40 indicates 40% of cells at the beginning of the experiment died by the end of the experiment. A value of -100 means all cells are dead at the end of the experiment.
NCI-60 Human Tumor Cell Lines Screen was performed using the standard one-dose NCI protocol, which is described in more detail at https://dtp.cancer.gov/discovery_development/nci-60/default.htm.
Compounds with GIPRCNT values below 10 were considered active. Activity score was based on GIPRCNT using the following formula: […]
Score is 0 for GIPRCNT values of 100 or above, 50 for GIPRCNT values of 0, and 100 for GIPRCNT values of -100.
`CCCCNc1ccc(Nc2ccccc2)cc1`: the growth was 77.6%.

In the case of `C/C(=C\c1ccccc1)c1ccccn1`, the growth is 105%.

On to `Cn1cnc([N+](=O)[O-])c1Sc1ncn[nH]1`, for which the growth was 110%.

For the compound `CC[C@H](CC[C@@H](C)[C@H]1CC[C@H]2[C@@H]3CC=C4C[C@@H](O)CC[C@]4(C)[C@H]3CC[C@]12C)C(C)C`, the growth is 94.4% and 103%.

For `O=C1OC(c2ccccc2)=N/C1=C\c1ccccc1`, the growth was 104%.

`CC(C)NC(=O)N/C=C(\C#N)C(N)=O`: the growth was 94.8%.

Take `Nc1nc(N)c2[nH]cnc2n1`: the growth was 89.3%.

`c1ccc(CNCCNCc2ccccc2)cc1`: the growth is 99.7%.

On to `c1ccc(-c2nc3ccccc3s2)cc1`, for which the growth is 87.1%.

Turning to `Fc1ccc([I+]c2ccc(F)cc2)cc1`, the growth is 79.5%.

In the case of `CC1CCC2(C(=O)O)CCC3(C)C(=CCC4C5(C)CCC(O)C(C)(C)C5CCC43C)C2C1C` (stereo not given), the growth was 57.7% and 76.2%.

`Cc1ccc(=O)[nH]n1`: the growth was 114% and 108%.

As to `O=C(Cc1ccccc1)c1ccc(O)c(Cl)c1`, the growth is 37.6%.

Regarding `O=CN1CCCCC1`, the growth is 109%.

Turning to `N#CC(C#N)N=Nc1cc(Cl)ccc1Cl`, the growth is 94.1%.

`CCOC(=O)c1c(C)cc(=O)oc1C`: the growth is 104%.

Consider `O=c1n(CC2CO2)c(=O)n(CC2CO2)c(=O)n1CC1CO1` (stereo not given), for which the growth was 19.8%.

As to `O=C1OC(C(O)C(O)CO)C(O)=C1O` (stereo not given), the growth was 105% and 103%.

Take `CN(C)CC1CCCCCC(CN(C)C)C1=O` (stereo not given): the growth is -49.8% (active).

Regarding `O=C(/C=C/c1ccccc1)c1ccccc1`, the growth was 107%.

For `Cc1ccc(S(=O)(=O)c2ccccc2)cc1`, the growth is 56%.

For `CC(=O)Nc1ccc(S(N)(=O)=O)cc1`, the growth is 103% and 93.3%.

As to `CCCCOC(=O)/C=C\C(=O)NC(N)=O`, the growth was 61.3%.

Regarding `CCCCCCCCCCNC(=O)CI`, the growth is -93.7% (active).

Take `CC1CCC2(OC1)OC1CC3C4CC=C5CC(O)CCC5(C)C4CCC3(C)C1C2C` (stereo not given): the growth is 93.5%.

On to `NC(=O)NCCCC(N)C(=O)O` (stereo not given), for which the growth was 98.7%.

As for `CC(C)C(C)(C)c1ccc(O)cc1`, the growth is 112%.

Take `CC1=C/C(O)CC(=O)Cc2nc(co2)C(=O)N2CCC=C2C(=O)OC(C(C)C)C(C)/C=C\C(=O)NC/C=C\1` (stereo not given): the growth was 86.2%.

For the compound `O=C(O)CCCl`, the growth was 101%.

For `N#CC(C#N)N=Nc1ccc(Cl)cc1`, the growth was 26.9%.

Consider `OCCN1CCCCCCC1`, for which the growth is 103%.

Take `CCCCOc1ccc(Nc2cc(Cl)ccc2C(=O)O)cn1`: the growth was 106% and 89.9%.

Consider `CN(C)c1ccc(/C=C\C(=O)c2ccccc2)cc1`, for which the growth is 99.4% and 101%.

Take `CC1CCC(C(C)C)C(NNC(N)=O)C1` (stereo not given): the growth was 110%.

For `NC(Cc1ccccc1)C(=O)NC(Cc1ccccc1)C(=O)O` (stereo not drawn) (H-Phe-Phe-OH; configuration not given here), the growth is 103%.

Turning to `CCCCCCCCCCCCCCCCC(C(=O)O)C(O)(CC(=O)O)C(=O)O` (stereo not given), the growth was 96.8% and 28.4%.

`OCC1OC(O)C(O)C(O)C1O` (stereo not given): the growth was 99.9%.

In the case of `CC(=O)OC(C)C(=O)NCC(C)O` (stereo not given), the growth was 102%.

As to `ClCCOCCOc1ccc(C2CCCCC2)cc1`, the growth is 108%.

In the case of `COc1ccc(Nc2ccc3ccccc3c2)cc1`, the growth is 92%.
